Test results published in PubChem BioAssay (NCATS).
Results filed as inconclusive are left out. Where a call stands in place of a potency, no number is given. Activity calls are given as the source filed them. Calls follow the shape of the dose curve; as a rule, active = well fitted curve in the direction sought with a large enough effect; inconclusive = small, poorly fitted or top-dose-only effect, or another doubt; inactive = no such curve, though single readings can be large; an effect the other way counts as inactive or inconclusive.

Columns and labels:
[1] = qHTS of pediatric cancer cell lines to identify multiple opportunities for drug repurposing: Confirmatory screen for NB-EBc1 cells (AID 1347115);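 also: cells exposed to compound for 48 h before the viability read; nearly all actives have a fitted effect of over 45% in size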; also: potency is read from the fitted curve at half-maximal effect
Summary of the method: (§1)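 Viability after 48 h compound treatment at 37C, 500-1,000 cells/well, read as ATP luminescence with CellTiter-Glo. Primary screens used 11-point (MIPE, 0.78 nM-46 µM) or 8-point (NPC, 0.59 nM-46 µM) final concentrations; follow-up screens used 11-point dilutions.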

[2] = qHTS of pediatric cancer cell lines to identify multiple opportunities for drug repurposing: Confirmatory screen for BT-37 cells (AID 1347117); conditions: BT-37 pediatric cancer cells, viability;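 also: potency is read from the fitted curve at half-maximal effect; viability measured after 48 h of compound exposure; nearly all actives have a fitted effect of over 55% in size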
Summary of the method: as §1

[3] = qHTS of pediatric cancer cell lines to identify multiple opportunities for drug repurposing: Confirmatory screen for TC32 cells (AID 1347118); conditions: TC32 Ewing sarcoma cells viability qHTS;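 also: potency is read from the fitted curve at half-maximal effect; cells exposed to compound for 48 h before the read; nearly all actives have a fitted effect of over 65% in size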
Summary of the method: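 qHTS, TC32, 48 h drug treatment, CellTiter-Glo luminescence as a proxy for metabolically active cells; primary top concentration 46 µM (MIPE 11-pt, NPC 8-pt); confirmatory 11-pt.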

[4] = qHTS of pediatric cancer cell lines to identify multiple opportunities for drug repurposing: Confirmatory screen for MG 63 (6-TG R) cells (AID 1347119); also: nearly all actives have a fitted effect of over 55% in size; also: potency is read from the fitted curve at half-maximal effect
Summary of the method: as §1

[5] = qHTS of pediatric cancer cell lines to identify multiple opportunities for drug repurposing: Confirmatory screen for control Hh wild type fibroblast cells (AID 1347121); also: nearly all actives have a fitted effect of over 70% in size
Summary of the method: as §1

[6] = qHTS of pediatric cancer cell lines to identify multiple opportunities for drug repurposing: Confirmatory screen for RD cells (AID 1347124);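 also: cells exposed to compound for 48 h before viability readout; nearly all actives have a fitted effect of over 65% in size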; also: potency is read from the fitted curve at half-maximal effect
Summary of the method: as §1

[7] = qHTS of pediatric cancer cell lines to identify multiple opportunities for drug repurposing: Confirmatory screen for Saos-2 cells (AID 1347127); conditions: Saos-2 osteosarcoma cell viability; also: potency is read from the fitted curve at half-maximal effect; nearly all actives have a fitted effect of over 60% in size
Summary of the method: as §1

[8] = qHTS of pediatric cancer cell lines to identify multiple opportunities for drug repurposing: Confirmatory screen for SK-N-SH cells (AID 1347129);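 also: cells exposed to compound for 48 h before viability read; nearly all actives have a fitted effect of over 60% in size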; also: potency is read from the fitted curve at half-maximal effect
Summary of the method: as §1

[9] = test system: Zika virus NS2B-NS3 protease; experiment: Primary screen GU AMC qHTS for Zika virus inhibitors (AID 1347154); also: nearly all actives have a fitted effect of over 70% in size
Summary of the method: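 Unlinked Zika NS2B hydrophilic domain–NS3 protease complex at 25 nM in 10 mM Tris-HCl pH 8.0, 0.01% Tween 20, with an AMC peptide substrate. Fluorescence change (340/450 nm) over 15 min at room temperature, normalized to controls, fitted to 4-parameter Hill.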

[10] = target: N-terminal Xaa-Pro-Lys N-methyltransferase 1 (Homo sapiens) (UniProt Q9BV86); experiment: qHTS Assay for Inhibitors of N-terminal methyltransferase 1 (NTMT1): LOPAC validation of the NTMT1 SAHH-coupled ThioGlo3 Assay (AID 1347143);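 also: SAH from peptide methylation measured as thiol fluorescence via SAHH coupling and ThioGlo3; nearly all actives have a fitted effect of over 70% in size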; also: potency is read from the fitted curve at half-maximal effect
Summary of the method: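 Recombinant human NTMT1 (125nM) was pre-incubated 1 min at room temperature with compounds over a concentration range, then a mix of 100uM SAM, 10uM SAHH and 15uM ThioGlo3 (concentrations in added reagent) was added. ThioGlo3 fluorescence (ex 340/em 450nm) after 30 min was normalized to the initial reading.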

Furin (Homo sapiens) = Furin (Homo sapiens) (UniProt P09958); experiment: Furin counterscreen qHTS for Zika virus inhibitors (AID 1347149);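 also: purified recombinant full-length human furin enzyme at 5 nM; fluorescence gain from furin cutting a BOC-RVRR-AMC peptide substrate over 15 min; top concentration of the series differs between compounds; nearly all actives have a fitted effect of over 70% in size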
Summary of the method: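 Fluorogenic cleavage of BOC-RVRR-AMC (2 microM final, Km ~15 µM) was monitored (ex 340, em 450 nm) at 37C after 15 min RT preincubation of 5 nM furin with compounds in HEPES pH 7.0 buffer with CaCl2 and Triton X-100. Percent inhibition was fitted to a 4-parameter Hill curve.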

[11] = test system: Zika virus NS2B-NS3 protease (unlinked); experiment: Optimization of GU AMC qHTS for Zika virus inhibitors: Unlinked NS2B-NS3 protease assay (AID 1347151); also: series mostly up to about 52 µM; nearly all actives have a fitted effect of over 80% in size
Summary of the method: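 Unlinked protease (25 nM final); buffer 10 mM Tris-HCl pH 8.0 + 0.01% Tween 20; AMC substrate; 15 min RT, dark; Δfluorescence normalized to no-inhibitor/no-enzyme controls; 4-parameter Hill fit.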

[12] = qHTS of pediatric cancer cell lines to identify multiple opportunities for drug repurposing: Confirmatory screen for Rh18 cells (AID 1347125); also: nearly all actives have a fitted effect of over 55% in size
Summary of the method: as §1

[13] = qHTS of pediatric cancer cell lines to identify multiple opportunities for drug repurposing: Confirmatory screen for Rh30 cells (AID 1347126); also: nearly all actives have a fitted effect of over 55% in size
Summary of the method: as §1

[14] = qHTS of pediatric cancer cell lines to identify multiple opportunities for drug repurposing: Confirmatory screen for OHS-50 cells (AID 1347128); also: potency is read from the fitted curve at half-maximal effect
Summary of the method: as §1

[15] = qHTS of pediatric cancer cell lines to identify multiple opportunities for drug repurposing: Confirmatory screen for U-2 OS cells (AID 1347122); also: nearly all actives have a fitted effect of over 65% in size
Summary of the method: as §1

[16] = qHTS of pediatric cancer cell lines to identify multiple opportunities for drug repurposing: Confirmatory screen for Rh41 cells (AID 1347123);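 also: 48 h compound exposure; nearly all actives have a fitted effect of over 60% in size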
Summary of the method: as §1

Sequence of N-terminal Xaa-Pro-Lys N-methyltransferase 1 (Homo sapiens) (Q9BV86 whole entry, looked up): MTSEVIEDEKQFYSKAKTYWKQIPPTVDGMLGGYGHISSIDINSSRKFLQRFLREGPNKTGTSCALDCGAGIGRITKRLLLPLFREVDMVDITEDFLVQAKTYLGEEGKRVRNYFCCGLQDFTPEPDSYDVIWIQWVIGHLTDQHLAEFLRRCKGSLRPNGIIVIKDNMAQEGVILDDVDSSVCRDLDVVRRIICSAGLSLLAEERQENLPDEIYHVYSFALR
Sequence of Furin (Homo sapiens) (P09958 whole entry, looked up): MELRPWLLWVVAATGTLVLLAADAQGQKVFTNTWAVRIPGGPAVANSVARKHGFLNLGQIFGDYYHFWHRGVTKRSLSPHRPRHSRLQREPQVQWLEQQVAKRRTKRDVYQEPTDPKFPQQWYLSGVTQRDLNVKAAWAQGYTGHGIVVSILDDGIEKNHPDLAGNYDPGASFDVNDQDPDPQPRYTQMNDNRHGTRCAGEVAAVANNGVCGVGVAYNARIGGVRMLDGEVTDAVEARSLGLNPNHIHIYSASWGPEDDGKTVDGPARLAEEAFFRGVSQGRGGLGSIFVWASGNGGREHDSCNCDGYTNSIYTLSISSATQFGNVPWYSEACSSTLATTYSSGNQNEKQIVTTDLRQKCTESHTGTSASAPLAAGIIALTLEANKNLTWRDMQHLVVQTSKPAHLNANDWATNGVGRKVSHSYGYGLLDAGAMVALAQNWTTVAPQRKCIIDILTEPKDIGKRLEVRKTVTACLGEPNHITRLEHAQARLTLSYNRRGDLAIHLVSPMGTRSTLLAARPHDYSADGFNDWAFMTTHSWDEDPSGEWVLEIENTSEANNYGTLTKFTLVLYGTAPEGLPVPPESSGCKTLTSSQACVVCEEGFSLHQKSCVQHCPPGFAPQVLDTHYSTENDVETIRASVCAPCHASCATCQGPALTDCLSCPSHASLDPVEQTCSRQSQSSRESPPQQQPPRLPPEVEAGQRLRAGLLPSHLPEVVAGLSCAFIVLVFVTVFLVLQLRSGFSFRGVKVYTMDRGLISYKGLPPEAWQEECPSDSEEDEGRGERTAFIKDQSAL

For `[O-][n+]1ccccc1SSc1cccc[n+]1[O-]`, the Potency [1] was 2570 nM (active), the Potency [2] was 811 nM (active) and the Potency [3] was 1290 nM (active). For the same molecule, the Potency [4] was “inactive”, the Potency [5] was “inactive” and the Potency [6] was “inactive”. For the same molecule, the Potency [7] was 1820 nM (active), the Potency [8] was 3230 nM (active) and the Potency [9] was “inactive”.

In the case of `NC(=O)C(=O)O`, the Potency [10] is reported as “inactive”, the Potency (Furin (Homo sapiens)) is reported as “inactive” and the Potency [11] is reported as “inactive”.

For `NCC1OC(OC2C(O)[C@@H](OC3C(O)C(N)CC(N)C3OC3OC(CO)C(O)C(O)C3N)O[C@@H]2CO)C(N)C(O)C1O` (stereo partly drawn), the Potency [10] was “inactive”.

With `NO` the Potency [10] was “inactive” and the Potency [11] was “inactive”.

In the case of `O=[N+]([O-])c1ccc(CSc2ncnc3c2ncn3[C@@H]2O[C@H](CO)C(O)[C@H]2O)cc1` (stereo partly drawn), the Potency [10] is reported as “inactive”.

With `N=c1ccn2c(n1)O[C@H]1C(O)[C@@H](CO)O[C@H]12` (stereo partly drawn) the Potency [10] was “inactive”.

For `CCCCC#Cc1nc(NC)c2ncn([C@@H]3O[C@H](CO)[C@@H](O)C3O)c2n1` (stereo partly drawn), the Potency [10] was 39800 nM (active).

For `C=C[C@H]1CN2CC[C@@H]1C[C@H]2[C@H](O)c1ccnc2ccc(OC)cc12`, the Potency [10] was 56200 nM (active).

In the case of `COC(=O)Nc1nc2ccc(C(=O)C3CC3)cc2[nH]1`, the Potency [2] is reported as 2330 nM (active), the Potency [3] is reported as 1170 nM (active) and the Potency [4] is reported as 1470 nM (active). The Potency [5] was “inactive”, the Potency [6] was 2330 nM (active) and the Potency [12] was “inactive”. For the same molecule, the Potency [13] was “inactive”, the Potency [7] was 1310 nM (active) and the Potency [14] was 1310 nM (active). For the same molecule, the Potency [9] was “inactive”.

For `CCOC(=O)c1ccccc1O`, the Potency [1] was “inactive”, the Potency [3] was 1470 nM (active) and the Potency [5] was “inactive”. For the same molecule, the Potency [15] was “inactive”, the Potency [16] was “inactive” and the Potency [14] was “inactive”. The Potency [8] was “inactive” and the Potency [9] was “inactive”.

With `NC(=O)C1=CN(C2OC(COP(=O)(O)OP(=O)(O)OC[C@H]3O[C@@H](n4cnc5c(N)ncnc54)[C@H](OP(=O)(O)O)C3O)C(O)C2O)C=CC1` (stereo partly drawn) the Potency [10] was “inactive”.
